{
  "source": "ChEMBL document CHEMBL1857833",
  "about": "“Screening and optimization of specific chemical series against human African Trypanosomiasis (HAT)”",
  "note": "Several values for one entry are separate records, joined by “and”; a condition that tells them apart may be missing. Equal entries are not always repeated. Among all 4,400 compounds or so, about 390 (8.9%) showed an effect of 50% or more. What follows is part of a selection rich in strong results, with near analogues and random picks from the rest.",
  "data": [
    {"system": "Trypanosoma brucei", "assay": "DNDI: Inhibition of Human African Trypanosomiasis, SBRI 427, in vitro at 2 ug.mL-1", "assay_type": "functional", "values": [
      {"compound": "CCN(CC)c1cccc(Oc2ncccc2/C(=N/O)NC2CC(C)CC(C)(C)C2)c1", "note": "(stereo not drawn)", "% inhibition": "-6%"},
      {"compound": "Cc1cccc(Oc2ccc(/C(=N/O)NC3CC(C)CC(C)(C)C3)cn2)c1", "note": "(stereo not drawn)", "% inhibition": "47%"},
      {"compound": "CN(CCCNCc1coc(-c2cccc(F)c2)n1)c1ccccc1", "% inhibition": "5%"},
      {"compound": "CCc1ccc(Oc2ncccc2/C(=N/O)N2CCN(C)CC2)cc1", "% inhibition": "-4%"},
      {"compound": "CCOc1ccccc1-c1nc(CNC(C)c2cccc3ccccc23)co1", "note": "(stereo not drawn)", "% inhibition": "5% and 9%"},
      {"compound": "Cc1cccc(-c2nc(CN3CCN(c4cc(C)nc5ccccc45)CC3)co2)c1", "% inhibition": "27%"},
      {"compound": "Cc1cc(C)cc(CN/C(=N\\O)c2ccc(Oc3ccc4oc5ccccc5c4c3)nc2)c1", "% inhibition": "32%"},
      {"compound": "N/C(=N\\O)c1cccnc1Oc1ccc(Cl)cc1", "% inhibition": "59%"},
      {"compound": "C/C(=C\\C#N)N/C(=N\\O)c1ccnc(Oc2cc(C)ccc2C(C)C)c1", "% inhibition": "21%"},
      {"compound": "Cc1ccc(-c2nc(CNc3ccccc3C)co2)cc1", "% inhibition": "-4%"},
      {"compound": "O/N=C(\\NCc1ccccc1F)c1cccnc1OCc1cccc(F)c1", "% inhibition": "29%"},
      {"compound": "CCOC(=O)c1cn(Cc2coc(-c3ccc(OCC)cc3)n2)nc1C(F)(F)F", "% inhibition": "-15%"},
      {"compound": "CC(C)(C)COc1ncccc1/C(=N/O)NCc1ccccn1", "% inhibition": "12%"},
      {"compound": "COC(=O)C1CCN(/C(=N\\O)c2cccnc2Oc2ccccc2SC)CC1", "% inhibition": "18%"},
      {"compound": "COc1ccc(-c2nc(CNCC3CCCCC3)co2)cc1", "% inhibition": "10%"},
      {"compound": "CSc1ccc(Oc2nc(C)ccc2/C(=N/O)N2CCSC2)cc1", "% inhibition": "1%"},
      {"compound": "COc1ccc(-c2nc(CN3CCCCCC3)co2)cc1", "% inhibition": "18%"},
      {"compound": "Cc1ccc(-c2nc(CNc3cc[nH]n3)co2)cc1", "% inhibition": "10%"},
      {"compound": "O/N=C(/c1ccc(Oc2ccc(-n3ccnc3)cc2)nc1)N1CC=CC1", "% inhibition": "16%"},
      {"compound": "CCN(CCC#N)Cc1coc(-c2cc(OC)c(OC)c(OC)c2)n1", "% inhibition": "-11%"},
      {"compound": "Cc1ccccc1-c1nc(CN2CCN(c3ccc(F)cc3)CC2)co1", "% inhibition": "-10%"},
      {"compound": "COc1cccc(-c2nc(Cn3cnc(-c4ccccc4)c3)co2)c1", "% inhibition": "-15%"},
      {"compound": "COc1ccc(-c2nc(CNC3CCN(Cc4ccccc4)C3)co2)cc1", "note": "(stereo not drawn)", "% inhibition": "12%"},
      {"compound": "COC(CN(C)Cc1coc(-c2ccc(Br)cc2)n1)OC", "% inhibition": "4%"},
      {"compound": "CN(/C(=N\\O)c1ccnc(Oc2ccc(F)c(F)c2)c1)C1CCCCC1", "% inhibition": "35%"},
      {"compound": "CCN(CC)CCN(C)Cc1coc(-c2cccs2)n1", "% inhibition": "4%"},
      {"compound": "CN(/C(=N\\O)c1cccnc1Oc1ccc(-n2cncn2)cc1)C1CCCCC1", "% inhibition": "14%"},
      {"compound": "COc1cccc(Oc2ccc(/C(=N/O)Nc3ccc(C(C)C)cc3)cn2)c1", "% inhibition": "-4%"},
      {"compound": "CCOc1ccc(-c2nc(CNC(CC)c3ccccc3)co2)cc1", "note": "(stereo not drawn)", "% inhibition": "1% and -14%"},
      {"compound": "CC(C)COc1ncccc1/C(=N/O)NC1CCCC1", "% inhibition": "97%"},
      {"compound": "CCN(Cc1coc(-c2ccccc2Cl)n1)c1ccc(C)cc1", "% inhibition": "-3%"},
      {"compound": "CCOc1ccccc1CN/C(=N\\O)c1ccc(Oc2ccc(Cl)cc2)nc1", "% inhibition": "1%"},
      {"compound": "CC(C)c1ccc(Oc2ncccc2/C(=N/O)NCC2CCCO2)cc1", "note": "(stereo not drawn)", "% inhibition": "98%"},
      {"compound": "Cc1ccc(/C(N)=N/O)c(Oc2cccc3ccc(C)nc23)n1", "% inhibition": "13%"},
      {"compound": "c1ccc2c(-c3nc(CNCCN4CCCCC4)co3)cccc2c1", "% inhibition": "14%"},
      {"compound": "CCC(NCc1coc(-c2cccs2)n1)c1ccccc1", "note": "(stereo not drawn)", "% inhibition": "-5%"},
      {"compound": "C[C@@H]1C(NCc2coc(-c3ccc(O)cc3)n2)C[C@H]2C[C@@H]1C2(C)C", "note": "(stereo partly drawn)", "% inhibition": "26%"},
      {"compound": "CC(NCc1coc(-c2cccc3ccccc23)n1)C1CCCCC1", "note": "(stereo not drawn)", "% inhibition": "87% and 90%"},
      {"compound": "O/N=C(\\NCc1cc(F)ccc1F)c1ccc(Oc2cccc3cccnc23)nc1", "% inhibition": "4%"},
      {"compound": "CN(C)CC(C)(C)CNCc1coc(-c2ccc(C(C)(C)C)cc2)n1", "% inhibition": "9%"},
      {"compound": "CC1CCc2ccccc2N1/C(=N\\O)c1cccnc1Oc1ccc(-n2cncn2)cc1", "note": "(stereo not drawn)", "% inhibition": "81%"},
      {"compound": "Cc1cccc(-c2nc(CNCC(F)(F)F)co2)c1", "% inhibition": "-2%"},
      {"compound": "COc1cccc(CN/C(=N\\O)c2cccnc2OCC2CCCCC2)c1", "% inhibition": "71%"},
      {"compound": "COc1ccc(Oc2ncccc2/C(=N/O)NCC2CC2)cc1", "% inhibition": "99%"},
      {"compound": "O/N=C(\\NCC1CCCO1)c1ccc(Oc2c(F)c(F)cc(F)c2F)nc1", "note": "(stereo not drawn)", "% inhibition": "25%"},
      {"compound": "Cc1ccc(Oc2ncccc2/C(=N/O)NCc2cccs2)c2c1CCC2", "% inhibition": "99%"},
      {"compound": "O/N=C(\\NCC1CCCCC1)c1ccc(Oc2ccc3ccccc3c2)nc1", "% inhibition": "6%"},
      {"compound": "Clc1ccccc1-c1nc(CN2CCN(c3ccccn3)CC2)co1", "% inhibition": "4%"},
      {"compound": "Cc1ccc(Oc2ccc(/C(=N/O)NCc3cccs3)cn2)c(C)c1", "% inhibition": "21%"},
      {"compound": "O/N=C(\\NC1CCc2ccccc21)c1cccnc1Oc1ccc2ccccc2c1", "note": "(stereo not drawn)", "% inhibition": "97%"},
      {"compound": "CCOc1ccccc1-c1nc(CN2CCC=N2)co1", "% inhibition": "-3%"},
      {"compound": "CC1CCC(N/C(=N\\O)c2ccnc(Oc3cccc4cccnc34)c2)CC1", "note": "(stereo not drawn)", "% inhibition": "95%"},
      {"compound": "CCOc1ccc(Oc2cc(/C(=N/O)NCc3ccccc3OC)ccn2)cc1", "% inhibition": "0%"},
      {"compound": "Cc1ccccc1-c1nc(CN(Cc2ccccc2)C(C)C)co1", "% inhibition": "7%"},
      {"compound": "Brc1ccccc1-c1nc(CNCc2cccc3ccccc23)co1", "% inhibition": "-1%"},
      {"compound": "CN(Cc1cccnc1)Cc1coc(-c2cccc(F)c2)n1", "% inhibition": "-1%"},
      {"compound": "Cc1ccc(Oc2nc(C)ccc2/C(=N/O)NCc2ccco2)cc1", "% inhibition": "37%"},
      {"compound": "Cc1cn(/C(=N\\O)c2ccc(Oc3ccc4oc5ccccc5c4c3)nc2)cn1", "% inhibition": "16%"}
    ]}
  ]
}
